# Assay results: PubChem BioAssay (NCI)
# About 83,000 compounds went through this panel and 20% of them were active in at least one assay; those are over-represented in the sample as a whole.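 Negative percent growth values reflect cell death: -40 means 40% of the cells present at the start died, and -100 means all died.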 A number with no mark means an inactive call. The source made the active and inactive calls. The calls were made as follows: active = growth percent below 10; inactive = the rest.
# Key:
# Assay in all cases: NCI-60 one-dose screen, 48 h (100 = growth as untreated, 0 = no growth, -100 = all killed)
# Conditions in all cases: 10 µM unless noted
# NCI-H23 lung = system: NCI-H23 lung
# NCI-H226 lung = system: NCI-H226 lung
# NCI-H322M lung = system: NCI-H322M lung
# HOP-62 NSCLC = system: HOP-62 NSCLC
# NCI-H460 lung = system: NCI-H460 lung
# HOP-92 NSCLC = system: HOP-92 NSCLC
# NCI-H522 lung = system: NCI-H522 lung
# A549/ATCC NSCLC = system: A549/ATCC NSCLC
# 786-0 renal = system: 786-0 renal
# COLO 205 colon = system: COLO 205 colon
Compound,growth (NCI-H23 lung),growth (NCI-H226 lung),growth (NCI-H322M lung),growth (HOP-62 NSCLC),growth (NCI-H460 lung),growth (HOP-92 NSCLC),growth (NCI-H522 lung),growth (A549/ATCC NSCLC),growth (786-0 renal),growth (COLO 205 colon)
CNCCN(C)c1ccc(Nc2cc(NC3CC3)n3ncc(C#N)c3n2)cc1NC(C)=O,-5.36% (active),10.6%,10.5%,13.4%,8.31% (active),-9.1% (active),-35.4% (active),12%,12.8%,4.36% (active)
C#CCOc1cccc(/C(N)=N/C(N)=N/c2nc3ccccc3s2)c1,50.2%,68.1%,96.3%,-36.3% (active),90.5%,125%,96.9%,10.8%,107%,119%
Nc1nc(=O)n([C@H]2C[C@H](O)[C@@H](CO)O2)cc1C=O,112%,111%,110%,95.6%,103%,57.7%,102%,103%,102%,14.5%
Clc1ccc2[nH]cc(-c3nn4cc(-c5cccnc5)nc4s3)c2c1,92.8%,96.5%,98%,82.2%,99.9%,83.6%,97.1%,99.4%,113%,88.9%
Cc1ccc(-c2cc3nc(C(Cl)Cl)nc(-c4ccc(S(=O)(=O)N(C)C)cc4)n3n2)cc1,90.9%,87.7%,107%,77.9%,93.5%,128%,89.7%,88.4%,97.9%,98.1%
CCOC(=O)c1c(NC(=O)c2ccc(C(F)(F)F)cc2)sc2c(CN3CCN(C)CC3)c(O)ccc12,56.4%,-6.63% (active),10.2%,-78.6% (active),-70.7% (active),24.2%,-21.3% (active),-74.8% (active),-93.6% (active),-67.5% (active)
CN1CCN(Cc2ccc(NC(=O)c3cncc(C#Cc4cnc5ccc(OC6CCOCC6)nn45)c3)cc2C(F)(F)F)CC1,-58.7% (active),-58.4% (active),-44.7% (active),-77.4% (active),-77.9% (active),-31.8% (active),-75.5% (active),-77.3% (active),-89.1% (active),-82.8% (active)
N#Cc1c(-c2cccs2)c(C#N)c(=O)n(Cc2nc3ccccc3[nH]2)c1N,90.7%,87%,98.5%,93.3%,101%,95.2%,95.1%,103%,103%,111%
O=C(/C=C/Nc1ccc(S(=O)(=O)Nc2ncccn2)cc1)c1ccc(N=Cc2c(O)[nH]c3ccccc23)cc1,96.5%,107%,114%,108%,105%,93.6%,98.7%,102%,96.2%,117%
Cc1ccc(C(=O)Nc2ccc(CNCCN3CCOCC3)c(C(F)(F)F)c2)cc1C#Cc1cnc2cccnn12,21.5%,20.5%,47.9%,15.4%,18.9%,-11.9% (active),4.82% (active),19.2%,14.2%,-18.8% (active)
NS(=O)(=O)c1cccc(Nc2nc(SCC(=O)c3ccc(Cl)cc3)nc3c2CCC3)c1,75.1%,87.7%,97.1%,76.3%,97.6%,63.3%,95.6%,91.7%,82.5%,109%
COc1cccc2c1C=CC1(O2)Oc2cccc(OC)c2C=C1C (stereo not given),34.8%,57.4%,46.1%,55.9%,7.1% (active),-5.13% (active),12.6%,25.1%,26.9%,16.6%
Cc1ccc(NC(=O)/C=C/c2ccc(OCCCOc3ccc4c(C)cc(=O)oc4c3)cc2)cc1,75.1%,56.8%,37.8%,48.5%,38.8%,35.7%,51.9%,82.9%,44.3%,82.2%
